The panel holds about 83,000 compounds, 20% with a hit somewhere; the sample as a whole holds those more often.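 Each cell line was grown in a 96-well plate and treated with one concentration of compound for 48 hours. Values below 10 were considered active.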 Values without a mark were called inactive. Activity calls are given as the source filed them.
tested on: PC-3 prostate; test: NCI-60 one-dose screen, 48 h (100 = growth as untreated, 0 = no growth, -100 = all killed); conditions: 10 µM unless noted

Row | SMILES | growth
1 | Cc1ccc(NC(=O)CNc2cc(C(N)=O)cc(F)c2C)c(Cl)c1 | 85.7%
2 | COc1ccc(N2CCN(C3=C(Cl)C(=O)C(C)=C(C)C3=O)CC2)cc1 | 92.3%
3 | CN1CCN(c2ccc(/C=N/Nc3nc4ccccc4c(=O)n3-c3ccccc3)cc2)CC1 | 93.2%
4 | COc1cc(-c2nc3sccn3c2-c2ccnc(S(C)(=O)=O)n2)ccc1F | 105%
5 | Cc1ccc2c(c1)Oc1nc(N)c(C#N)c(N)c1C2Sc1ccc(F)cc1 (centres undefined) | -96.8% (active)
6 | CCCn1cnc2c(c1=N)C(c1ccc(F)cc1)c1sc3c(C)cccc3c1O2 (centres undefined) | 33.4%
7 | COc1ccc(Cn2cc3c(c2-c2cc(OC)c(OC)c(OC)c2)CCc2c(CN4CCCC4)noc2-3)cc1 | 29%
8 | CC1=N[C@@H]2CN(C(=O)OC(C)(C)C)C[C@@H]2n2c1cc1ccccc1c2=O | 92%
9 | COc1cc(OC)cc(C(=O)Nc2cccc(C#Cc3cccc4[nH]nc(N)c34)c2)c1 | 31.9%
10 | COc1ccccc1-n1cc(C#N)c(N)c1C(=O)c1ccc(Br)cc1 | 63.4%
11 | CS(=O)(=O)Nc1cc(-c2ccc3ncc(C#N)c(NCc4cccc(F)c4)c3c2)cnc1Cl | 4.17% (active)
12 | CC[C@H](CO)Nc1ccc2ncc(C#Cc3cncc(C(=O)Nc4ccc(CN5CCN(C)CC5)c(C(F)(F)F)c4)c3)n2n1 | -31.7% (active)
13 | COc1cc(-c2nc(SCCC(C)C)nc(NNC(=O)c3ccncc3)c2C#N)cc(OC)c1OC | 78.6%
14 | CCCCCc1ccc(S(=O)(=O)Nc2cc(-c3csc(NC(=O)CN4CCN(CCO)CC4)n3)ccc2OC)cc1 | 48%
15 | CCCn1cnc2c(c1=N)C(c1ccc(OC)cc1)c1sc3c(CC)cccc3c1O2 (centres undefined) | 3.57% (active)
16 | C#Cc1ccc(C(=O)NCc2ccc(/C=C/C(=O)c3nccn3C)cc2)cc1 | 30.7%

tested on: SK-MEL-5 melanoma; test: as above; conditions: 10 µM unless noted

Row | SMILES | growth
17 | NS(=O)(=O)c1ccc(Nc2nc(N/N=C/c3c[nH]c4ccccc34)nc(Nc3ccccc3)n2)cc1 | 39.8%
18 | CCc1cccc2c3c(sc12)C(c1ccc(OC)cc1)C(C#N)=C(/N=C/c1ccc(Cl)cc1)O3 (centres undefined) | 4.03% (active)
19 | Cn1ccnc1C(=O)/C=C/c1ccc(CNC(=O)c2ccc(F)cc2)cc1 | 72.8%
20 | N#Cc1cccc(NC(=O)c2cc(-c3ccc(F)cc3F)ccc2O)c1 | -74.3% (active)
21 | O=S(=O)(NCCCNc1nccc(-c2[nH]c(-c3ccccc3)nc2-c2ccc(Cl)c(O)c2)n1)c1cccc2ccccc12 | 13.1%
22 | CC1(C)[C@@H](O)CC[C@]2(C)[C@H]3CC[C@@H]4[C@H]5[C@H](C(=O)/C=C\c6ccncc6)CC[C@]5(O)CC[C@@]4(C)[C@]3(C)CC[C@@H]12 | 80.6%
23 | CS(=O)(=O)Nc1cc(-c2ccc3ncc(C#N)c(N[C@H](CO)c4ccccc4)c3c2)cnc1Cl | -77.3% (active)
24 | O=C(CSc1nc2ccccc2c(=O)n1-c1ccccc1)Nc1ccc(-c2nc3ccc([N+](=O)[O-])cc3[nH]2)cc1 | 91.4%
25 | Oc1cccc2ccc(-c3nnc(SCc4ccc(O)c5ncccc45)n3-c3ccccc3)nc12 | -31.1% (active)
26 | C=CCn1c(SCC(=O)Nc2ccc(C(=O)/C=C/c3ccc(C)cc3)cc2)nnc1-c1c[nH]c2ccccc12 | 69.2%
27 | C[C@@H](Nc1c(C#N)cnc2ccc(-c3cnc(Cl)c(NS(C)(=O)=O)c3)cc12)c1ccccc1 | -82.8% (active)
28 | CCN(CC)c1ccc(NC2=C(Cl)C(=O)c3nc(C)ccc3C2=O)cc1 | 79.3%
29 | C#Cc1nc(C(=O)NCCC(=O)Nc2ccc(NC(=O)c3ccc(/C=C/C(=O)c4nccn4C)cc3)cc2)cs1 | 87%
30 | CCN(CC)CCn1c2ccc(O)cc2c2sc3cc(OC)ccc3c(=O)c21 | 76.7%
31 | CC1(C)CC[C@]2(C(=O)N3CCOCC3)CC[C@]3(C)C(=CC[C@@H]4[C@@]5(C)C/C(=C/c6ccccn6)C(=O)C(C)(C)[C@@H]5CC[C@]43C)[C@@H]2C1 | 69.3%
32 | Cc1nc(-c2ccccc2O)ccc1C(=O)N=Nc1c(O)[nH]c2ccc(Br)cc12 | 96.9%
33 | O=C(CCn1c[n+](CC(=O)c2ccc(-c3ccccc3)cc2)c2ccccc21)Nc1cccc2cccnc12 | 20.8%
34 | COC(=O)c1[nH]nc2c1C1(C(=O)c3cccc4cccc1c34)C(C#N)=C(N)O2 (centres undefined) | 98.6%
35 | N=c1c2cc(-c3ccccc3)oc2ncn1/N=C/c1ccc(Cl)cc1 | 91.2%

Row | SMILES | growth
36 | Cc1ccc(-n2c(/C=C3\C(=O)Nc4ccccc43)ccc2CO)cc1 | 73.7%
37 | CC(=O)N(C)C1CCc2c(sc(NC(=O)c3ccc(C(C)(C)C)cc3)c2C(N)=O)C1 (centres undefined) | 91.7%
38 | CC1(C)[C@@H](O)CC[C@]2(C)[C@H]3CC[C@@H]4[C@H]5[C@H](C(=O)/C=C\c6ccc([N+](=O)[O-])cc6)CC[C@]5(O)CC[C@@]4(C)[C@]3(C)CC[C@@H]12 | 75.8%
39 | Cc1ccc(NC(=O)CNc2cc(C(N)=O)cc(F)c2C)c(Cl)c1 | 97.1%
40 | COc1ccc(N2CCN(C3=C(Cl)C(=O)C(C)=C(C)C3=O)CC2)cc1 | 97.6%
41 | CN1CCN(c2ccc(/C=N/Nc3nc4ccccc4c(=O)n3-c3ccccc3)cc2)CC1 | 92.4%
42 | COc1cc(-c2nc3sccn3c2-c2ccnc(S(C)(=O)=O)n2)ccc1F | 96.5%
43 | Cc1ccc2c(c1)Oc1nc(N)c(C#N)c(N)c1C2Sc1ccc(F)cc1 (centres undefined) | -95.4% (active)
44 | CCCn1cnc2c(c1=N)C(c1ccc(F)cc1)c1sc3c(C)cccc3c1O2 (centres undefined) | 24.8%
45 | COc1ccc(Cn2cc3c(c2-c2cc(OC)c(OC)c(OC)c2)CCc2c(CN4CCCC4)noc2-3)cc1 | 20.7%
46 | CC1=N[C@@H]2CN(C(=O)OC(C)(C)C)C[C@@H]2n2c1cc1ccccc1c2=O | 99.1%
47 | COc1cc(OC)cc(C(=O)Nc2cccc(C#Cc3cccc4[nH]nc(N)c34)c2)c1 | -32.6% (active)
48 | COc1ccccc1-n1cc(C#N)c(N)c1C(=O)c1ccc(Br)cc1 | 77.4%
49 | CS(=O)(=O)Nc1cc(-c2ccc3ncc(C#N)c(NCc4cccc(F)c4)c3c2)cnc1Cl | -96.6% (active)
50 | CC[C@H](CO)Nc1ccc2ncc(C#Cc3cncc(C(=O)Nc4ccc(CN5CCN(C)CC5)c(C(F)(F)F)c4)c3)n2n1 | -95.4% (active)
51 | COc1cc(-c2nc(SCCC(C)C)nc(NNC(=O)c3ccncc3)c2C#N)cc(OC)c1OC | 84.4%
52 | CCCCCc1ccc(S(=O)(=O)Nc2cc(-c3csc(NC(=O)CN4CCN(CCO)CC4)n3)ccc2OC)cc1 | -88.8% (active)
53 | CCCn1cnc2c(c1=N)C(c1ccc(OC)cc1)c1sc3c(CC)cccc3c1O2 (centres undefined) | 30.3%
54 | C#Cc1ccc(C(=O)NCc2ccc(/C=C/C(=O)c3nccn3C)cc2)cc1 | 38.8%
